Results filed as inconclusive are left out. The source made the active and inactive calls. The call rests on the fitted dose curve; in most records, active means well fitted cell-killing curve with a large enough effect; inconclusive means small, poorly fitted or top-dose-only effect, or effect the other way; inactive means flat fitted curve, though single readings scatter.
On the % scale 0 is the no-effect control and ±100 the full control effect; potency means the concentration at half of the fitted maximal effect.

The first assay relates to CASKI. In words: Primary qHTS to identify gynecologic anti-cancer compounds using libraries of approved drugs and bioactive compounds (AID 1345084). Further: nearly all actives have a fitted effect of over 55% in size. Conditions: Gynecologic cancer cell panel viability, ATPlite luminescence, 48 h; series mostly up to 57.5 µM; activity change, negative = cytotoxicity: at the top concentration. The procedure, abridged:
(§1)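 48 h compound exposure at 37 C, 5% CO2; five-point qHTS. ATPlite luminescence readout of cell ATP.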
Background: Quantitative high-throughput screening tests each substance at several concentrations.
Turning to `O=NN(CCCl)C(=O)NC1CCCCC1`, the “activity change, negative = cytotoxicity” value was -2.06% (inactive).
Same read-out and setting: for `Clc1ccccc1CN1CCc2sccc2C1` the value was -0.848% (inactive).
As for `Cn1c(=O)c2c(ncn2CC(O)CO)n(C)c1=O` (configuration not stated), the “activity change, negative = cytotoxicity” value is -1.83% (inactive).
Same read-out and setting: as for `Cc1cccc(N(C)C(=S)Oc2ccc3ccccc3c2)c1`, the figure is -0.895% (inactive); as for `CN(CCOc1ccc(CC2SC(=O)NC2=O)cc1)c1ccccn1` (configuration not stated), 3.09% (inactive).
The same measure, in the same setting: for `COC(c1ccccc1)(c1ccccc1)[C@H](Oc1nc(C)cc(C)n1)C(=O)O` the value was -0.357% (inactive); for `CCc1cc(C(N)=S)ccn1`, -4.21% (inactive).
Same read-out and setting: as for `COCCCOc1cc(C[C@@H](C[C@H](N)[C@@H](O)C[C@H](C(=O)NCC(C)(C)C(N)=O)C(C)C)C(C)C)ccc1OC`, the figure is 20.4% (inactive).
Regarding `CCN(C)C(=O)Oc1cccc([C@H](C)N(C)C)c1`, the “activity change, negative = cytotoxicity” value is 13.3% (inactive).
On the same count and under the same terms, for `CCn1cc(C(=O)O)c(=O)c2cc(F)c(N3CCNCC3)nc21` the value was 15.2% (inactive).
On the same count and under the same terms, as for `CC[C@H](NC(C)C)[C@H](O)c1ccc(O)c2[nH]c(=O)ccc12`, the figure is -1.13% (inactive).
On the same count and under the same terms, for `CC(C)OC(=O)C(C(=O)OC(C)C)=C1SC=CS1` the value was 13.8% (inactive); for `COc1ccc(-c2ccc3cc(C(=O)O)ccc3c2)cc1C12CC3CC(CC(C3)C1)C2`, -4.97% (inactive).
For `CCOC(=O)c1ccc(OC(=O)CCCCCN=C(N)N)cc1`, the “activity change, negative = cytotoxicity” value is 0.483% (inactive).
In the case of `O=S(=O)(c1cccc2cnccc12)N1CCCNCC1`, the “activity change, negative = cytotoxicity” value is 7.46% (inactive).
Same read-out and setting: for `CNC1CCCN(c2c(F)cc3c(=O)c(C(=O)O)cn(C4CC4)c3c2OC)C1` (configuration not stated) the value was 5.71% (inactive); for `COc1ccc2c(c1)c(CC(=O)OCC(=O)O)c(C)n2C(=O)c1ccc(Cl)cc1`, 8.46% (inactive).

The test system of a further assay is Es-2. Described as above. To be noted: Gynecologic cancer cell panel viability, ATPlite luminescence, 48 h; series mostly up to 57.5 µM; activity change, negative = cytotoxicity: at the top concentration. The procedure, abridged: as §1
For orientation: ATP-based viability assays read luminescence as a measure of living cells.
As for `CCCN[C@H]1CCc2nc(N)sc2C1`, the “activity change, negative = cytotoxicity” value was -0.761% (inactive).
On the same count and under the same terms, for `CCOCC(O)COc1ccc(NC(=O)CC[S+](C)C)cc1` (configuration not stated) the value was 0.953% (inactive); for `COc1cc(NS(=O)(=O)c2ccc(N)cc2)nc(OC)n1`, 14.3% (inactive).
In the case of `COC(=O)Nc1nc2ccc(C(=O)c3ccccc3)cc2[nH]1`, the Potency was 2820 nM (active).
Turning to `O=C(N[C@H](CO)[C@H](O)c1ccc([N+](=O)[O-])cc1)C(Cl)Cl`, the “activity change, negative = cytotoxicity” value is -22.8% [at 116 µM] (inactive).
Same read-out and setting: as for `CCCc1cc(C(N)=S)ccn1`, the figure is 0.643% (inactive); as for `O=C(O)c1cn(C2CC2)c2cc(N3CCNCC3)c(F)cc2c1=O`, -16.4% (inactive).
Take `O=C(O)CCn1c2c(c3ccccc31)C[C@H](NS(=O)(=O)c1ccc(F)cc1)CC2`: the Potency entry was “inactive”.
As to `Cc1noc(NS(=O)(=O)c2ccc(N)cc2)c1C`, the “activity change, negative = cytotoxicity” value is -0.552% (inactive).
Still for that read-out and setting: as for `CCn1cc(C(=O)O)c(=O)c2cc(F)c(N3CCN(C)CC3)cc21`, the figure is -0.829% [at 25.3 µM] (inactive); as for `O=C(O)CSCC(=O)NC1CCSC1=O` (configuration not stated), 1.57% (inactive); as for `CN(C)CCc1c[nH]c2ccc(CS(=O)(=O)N3CCCC3)cc12`, 7.73% (inactive).
The same measure, in the same setting: as for `CCOc1cc(N)c(Cl)cc1C(=O)NCC1CN(Cc2ccc(F)cc2)CCO1` (configuration not stated), the figure is 5.15% (inactive).
Take `CCC(=O)O[C@]1(C(=O)SCF)[C@H](C)C[C@H]2[C@@H]3C[C@H](F)C4=CC(=O)C=C[C@]4(C)[C@@]3(F)[C@@H](O)C[C@@]21C`: the “activity change, negative = cytotoxicity” value is 0.317% (inactive).
Same read-out and setting: for `Cc1oc(=O)oc1CN1CCN(c2cc3c(cc2F)c(=O)c(C(=O)O)c2n3C(C)S2)CC1` (configuration not stated) the value was -0.788% (inactive).
Turning to `NC1(c2ccc(-c3nc4ccn5c(=O)[nH]nc5c4cc3-c3ccccc3)cc2)CCC1`, the Potency entry is “inactive”.
For `C[C@@H](CN1CC(=O)NC(=O)C1)N1CC(=O)NC(=O)C1`, the “activity change, negative = cytotoxicity” value was 1.12% (inactive).
Still for that read-out and setting: for `OC(Cn1cncn1)(Cn1cncn1)c1ccc(F)cc1F` the value was 8.05% (inactive); for `O=NN(CCCl)C(=O)NC1CCCCC1`, -0.113% (inactive); for `Clc1ccccc1CN1CCc2sccc2C1`, 3.18% (inactive).
`Cn1c(=O)c2c(ncn2CC(O)CO)n(C)c1=O` (configuration not stated): the “activity change, negative = cytotoxicity” value was 5.09% (inactive).
Same read-out and setting: as for `Cc1cccc(N(C)C(=S)Oc2ccc3ccccc3c2)c1`, the figure is 15.3% (inactive); as for `CN(CCOc1ccc(CC2SC(=O)NC2=O)cc1)c1ccccn1` (configuration not stated), 3.25% (inactive).
Still for that read-out and setting: as for `COC(c1ccccc1)(c1ccccc1)[C@H](Oc1nc(C)cc(C)n1)C(=O)O`, the figure is -18.9% (inactive); as for `CCc1cc(C(N)=S)ccn1`, 2.64% (inactive); as for `COCCCOc1cc(C[C@@H](C[C@H](N)[C@@H](O)C[C@H](C(=O)NCC(C)(C)C(N)=O)C(C)C)C(C)C)ccc1OC`, 8.64% (inactive).
On the same count and under the same terms, as for `CCN(C)C(=O)Oc1cccc([C@H](C)N(C)C)c1`, the figure is -2.54% (inactive); as for `CCn1cc(C(=O)O)c(=O)c2cc(F)c(N3CCNCC3)nc21`, 9.79% (inactive).
For `CC[C@H](NC(C)C)[C@H](O)c1ccc(O)c2[nH]c(=O)ccc12`, the “activity change, negative = cytotoxicity” value is 20.1% (inactive).
The same measure, in the same setting: for `CC(C)OC(=O)C(C(=O)OC(C)C)=C1SC=CS1` the value was 2.08% (inactive).
The same measure, in the same setting: for `COc1ccc(-c2ccc3cc(C(=O)O)ccc3c2)cc1C12CC3CC(CC(C3)C1)C2` the value was 2.58% (inactive); for `CCOC(=O)c1ccc(OC(=O)CCCCCN=C(N)N)cc1`, 0.82% (inactive); for `O=S(=O)(c1cccc2cnccc12)N1CCCNCC1`, -1.95% (inactive).
Same read-out and setting: as for `CNC1CCCN(c2c(F)cc3c(=O)c(C(=O)O)cn(C4CC4)c3c2OC)C1` (configuration not stated), the figure is -0.0135% (inactive); as for `COc1ccc2c(c1)c(CC(=O)OCC(=O)O)c(C)n2C(=O)c1ccc(Cl)cc1`, -1.97% (inactive).

The record behind these values is PubChem BioAssay (NCATS).
